We go through 68 compounds from ChEMBL document CHEMBL3988442, “University of Dundee, Small-Polar-MMV Screening Library” (2021).

Out of some 48,000 compounds screened, about 13,000 (27%) showed an effect of 50% or more. This is one part of the list.

This experiment concerns Wolbachia pipientis. Description: Anti-Wolbachia Cell-Based Screen. The class given is functional. More on the design: scale not given: in the data most compounds retested in dose-response had high values. The following applies: 5 µM.
Regarding `OCc1ccc(N2CCN(c3ncccn3)CC2)c(F)c1`, the “Percent Effect” value is listed as 10.85%.

Regarding `O=C(COc1ccc2c(c1)CCC2)N1CCCC(n2cccn2)C1` (stereo not drawn), the “Percent Effect” value is listed as 22.49%.

In the case of `COc1c(C2CCCN2Cc2nnc(C3CC3)n2C)c(C)nn1C` (stereo not drawn), the “Percent Effect” value is 1.396%.

`COc1c(C2CCCN2CC(=O)Nc2cc(C)no2)c(C)nn1C` (stereo not drawn): the “Percent Effect” value is -8.496%.

Regarding `CCCn1[nH]cc/c1=N\C(=O)CN1CCCC1Cn1cccn1` (stereo not drawn), the “Percent Effect” value is -1.433%.

For the compound `Cc1cc(C)n(C2CCCN(C(=O)CCc3nccs3)C2)n1` (stereo not drawn), the “Percent Effect” value is given as 95.16%.

Regarding `O=C(N[C@@H]1CN(c2ncc(F)cn2)[C@@H]2COC[C@@H]21)c1cscn1`, the “Percent Effect” value is reported as -1.705%.

As for `COCC(=O)N1CCC2(CC1)c1ccccc1[C@@H](N1CCSCC1)[C@@H]2O`, the “Percent Effect” value was determined as 1.916%.

For `Cc1cc(CC(=O)NCC(O)c2ccc(OC(F)F)cc2)n[nH]1` (stereo not drawn), the “Percent Effect” value was -1.889%.

On to `CCc1ccc(C(=O)N(CC(F)(F)F)C2CCCOC2)o1` (stereo not drawn), for which the “Percent Effect” value is on record as 5.996%.

Take `Cc1c[nH]c(CN2CCC3(CCCN(Cc4ccc(F)c(F)c4)C3)C2)n1` (stereo not drawn): the “Percent Effect” value is -10.55%.

Regarding `CSCC[C@@H](CO)n1ccnc1-c1ccncc1`, the “Percent Effect” value stood at -26.42%.

With `CC1CN(Cc2cccc(CN)c2)CCO1` (stereo not drawn), the “Percent Effect” value is -7.811%.

In the case of `COc1ccc(-c2cccc(CC3(C(=O)O)CCOCC3)c2)cc1`, the “Percent Effect” value worked out at 106.8%.

For the compound `COCC(=O)N1CCCCC1c1nc(C)c2c(n1)N(C1CC1)C(=O)CC2` (stereo not drawn), the “Percent Effect” value worked out at 63.67%.

`CCc1c(C(=O)N2CCC(CC(N)=O)CC2)cnn1C(C)(C)C`: the “Percent Effect” value worked out at 114.3%.

In the case of `O=C(NCC1Cn2nnc(-c3ccncc3)c2CO1)c1ccsc1.O=C(O)C(F)(F)F` (stereo not drawn), the “Percent Effect” value is -1.201%.

On to `CC(C)Nc1oc(-c2ccc(S(=O)(=O)N(C)C)o2)nc1C#N`, for which the “Percent Effect” value worked out at 118.4%.

On to `CCc1nc(CN2CCCN(C(=O)CCc3ccco3)CC2)cs1`, for which the “Percent Effect” value is listed as -5.985%.

Take `CC(=O)N1CCN(Cc2c(C)ccc3ccccc23)CC(O)C1` (stereo not drawn): the “Percent Effect” value worked out at 0.367%.

For the compound `Cc1nc(CN2CCCN(CC(=O)N(C)CCC#N)CC2)no1`, the “Percent Effect” value was 3.648%.

For the compound `COCCN(C)c1ccc(NCc2cccnc2)nc1`, the “Percent Effect” value is recorded as -2.901%.

Turning to `CCc1nnc2n1CCN(Cc1csc(-c3ncccn3)n1)C2`, the “Percent Effect” value is listed as -18.32%.

As to `Cn1cc2c(n1)C(CNC1CCOCC1)OCC2.O=C(O)C(F)(F)F` (stereo not drawn), the “Percent Effect” value came out at -8.385%.

With `Cc1cc(C(=O)N2C[C@H](C(C)C)[C@@H](N(C)C)C2)cs1`, the “Percent Effect” value was 81.51%.

Turning to `Cc1ccc(N2C[C@H](C)[C@]3(CCN(c4cccnc4)C3=O)C2)nn1.O=C(O)C(F)(F)F.O=C(O)C(F)(F)F`, the “Percent Effect” value is reported as 82.56%.

Consider `CC(C)c1noc(CN(C)C(=O)c2ccccc2-c2nc[nH]n2)n1`, for which the “Percent Effect” value is recorded as -15.19%.

With `CC(C)(C)c1n[nH]cc1CNC1CCC(OCC(F)(F)F)CC1.Cl` (stereo not drawn), the “Percent Effect” value came out at 88.78%.

In the case of `CCCc1n[nH]c(C2CN(C(=O)C3=COCCC3)CCO2)n1` (stereo not drawn), the “Percent Effect” value is recorded as -2.018%.

Take `CCC(=O)NCC(=O)Nc1ncc(I)cc1C`: the “Percent Effect” value worked out at -1.135%.

In the case of `CCC[C@@H]1CN(C(=O)c2cc(-c3cccs3)n(C)n2)C[C@H]1NS(C)(=O)=O`, the “Percent Effect” value is recorded as 96.45%.

Consider `CCc1n[nH]c(C2CN(Cc3nnc(C4CC4)n3C)CCO2)n1` (stereo not drawn), for which the “Percent Effect” value is -1.784%.

Regarding `Cc1cc(Br)oc1C(=O)N1CCN(CC(N)=O)CC1`, the “Percent Effect” value is -14.01%.

For the compound `O=C(NC[C@H]1OC[C@@H]2CCN(Cc3ccco3)C[C@@H]21)c1ccsc1.O=C(O)C(F)(F)F`, the “Percent Effect” value is 14.6%.

As for `O=C(CCCNC(=O)C1CCCO1)Nc1ccc(Cl)cc1` (stereo not drawn), the “Percent Effect” value was found to be 123.9%.

In the case of `COCCCSc1ccc(NCc2ccc(C)cn2)cc1`, the “Percent Effect” value is reported as -7.055%.

Consider `CNC(=O)c1cn2cc(-c3ccc(F)cc3)n(CC=C(C)C)c(=O)c2n1`, for which the “Percent Effect” value is listed as 0.6659%.

Turning to `O=C(NCc1nc(C2CCCCC2)no1)C1CC(=O)N(C2CC2)C1` (stereo not drawn), the “Percent Effect” value was -21.27%.

Consider `CN(CCO)C(=O)c1coc(CN2CCN(c3ccccc3F)CC2)n1`, for which the “Percent Effect” value was 24.23%.

Turning to `CCN1CC(CN(C)Cc2nc(-c3cccc(Cl)c3)oc2C)CC1=O` (stereo not drawn), the “Percent Effect” value was 102.8%.

In the case of `O=C(Cn1cnc(-c2ccccc2)cc1=O)Nc1ccncc1`, the “Percent Effect” value amounted to 13.41%.

In the case of `Cn1ccnc1COc1ccc(CN2CCC(C(N)=O)CC2)cc1`, the “Percent Effect” value turned out to be 122.5%.

As to `Cc1cc(CN2CCC(C3CCN(Cc4cccnc4)CC3)C2)[nH]n1` (stereo not drawn), the “Percent Effect” value is given as -58.7%.

`Cc1cnc(CN2CCCC(c3cc(C(F)(F)F)[nH]n3)C2)cn1` (stereo not drawn): the “Percent Effect” value was -5.55%.

`O=C(c1ccco1)N1CCC(n2nc(-c3ccco3)ccc2=O)CC1`: the “Percent Effect” value was determined as 74.86%.

Turning to `CN(C)c1nc2c(c(N3CCC4(CC3)CNC(=O)C4)n1)CCCC2`, the “Percent Effect” value came to 100.7%.

With `COc1ccccc1CC1CCCN(C(=O)c2cc[nH]n2)C1` (stereo not drawn), the “Percent Effect” value is 10.34%.

Regarding `O=C(NCCSC1CCCC1)c1cc(C2CC2)on1`, the “Percent Effect” value is reported as 6.284%.

For `COc1cccc(CNCCc2cccc(C(N)=O)c2)c1`, the “Percent Effect” value was -2.153%.

Turning to `Cc1cccnc1CNc1cc(N2CCCC2CO)ncn1` (stereo not drawn), the “Percent Effect” value came out at -0.7119%.

Take `CCS(=O)(=O)N1CCc2ccc(NC(=O)Nc3ccc(F)cc3F)cc21`: the “Percent Effect” value is 3.435%.

Regarding `CC(=O)N1CCC(Nc2cc(F)ccc2OCC2CCCO2)CC1` (stereo not drawn), the “Percent Effect” value is reported as 103.1%.

Take `O=C(NCc1ccccc1CO)C1COc2ccccc21` (stereo not drawn): the “Percent Effect” value is given as -7.77%.

For the compound `CCOC(=O)C1CCCCN1Cc1c[nH]nc1-c1cc2ccccc2o1` (stereo not drawn), the “Percent Effect” value is recorded as 10.01%.

Consider `O=C(NCc1cccnc1N1CCCCC1)c1ccc2[nH]nnc2c1`, for which the “Percent Effect” value stood at 79.06%.

For the compound `O=C1Nc2ccccc2/C1=C1\CCCN1`, the “Percent Effect” value was 133.6%.

`Cc1ccc2c(c1C)OCC2NCc1cccc(C#N)c1` (stereo not drawn): the “Percent Effect” value was -16%.

For the compound `CCC(NCc1ccccn1)c1ccccc1OCC(=O)NC` (stereo not drawn), the “Percent Effect” value was determined as 13.68%.

Consider `O=C(c1ccc2c(c1)COC2)N1CCN(CC2CC2)CC1`, for which the “Percent Effect” value was -6.158%.

In the case of `CN1CCOC(CN(C(=O)Cc2ccccc2F)c2nccs2)C1` (stereo not drawn), the “Percent Effect” value was -6.62%.

For `CCOc1ccnc(N2CCN(C(=O)c3cn[nH]c3CC)CC2)n1`, the “Percent Effect” value is on record as -0.2597%.

Take `c1ccc2c(c1)CC(N1CCCC(NCc3ccc4nonc4c3)C1)C2` (stereo not drawn): the “Percent Effect” value was 0.08784%.

On to `COC(=O)CNc1ccc(-c2nc(Cc3ccc(OC)cc3)no2)cn1`, for which the “Percent Effect” value is -28.16%.

With `Cc1cc(CN2CCC(CNC(=O)C3(c4ccccc4)CC3)C2)[nH]n1` (stereo not drawn), the “Percent Effect” value turned out to be -1.817%.

With `Fc1cccc(C(NCc2ncc[nH]2)c2ccccn2)c1` (stereo not drawn), the “Percent Effect” value is -5.246%.

`Cn1cc(NC(=O)c2cccc(C(F)(F)F)c2)c(=O)n(C)c1=O`: the “Percent Effect” value is on record as -3.646%.

For the compound `Cc1noc(C)c1CC(=O)NCCc1cccs1`, the “Percent Effect” value amounted to 21.95%.

Take `O=C(CCc1cccnc1)Nc1ccc(OCC2CCOCC2)cc1`: the “Percent Effect” value is recorded as -6.342%.
